From PubChem BioAssay (NCATS)
The source made the active and inactive calls. Calls follow the shape of the full dose curve.

Test: qHTS drug screen for cell cycle checkpoint inhibitors in PARPi-resistant BRCA-mutant ovarian cancer cell lines. (AID 1963452)
Conditions: PEO1/OlaR viability, CellTiter-Glo luminescence, 96 h; for Z-AUC: stronger effect = lower value
Description: Women's Malignancies Branch, Center for Cancer Research (CCR),
National Cancer Institute (NCI), National Institutes of Health (NIH), Bethesda, MD
Poly (ADP-ribose) polymerase inhibitors (PARPis) have changed the treatment paradigm in breast cancer gene (BRCA) - mutant high-grade serous ovarian carcinoma (HGSC). However, most patients eventually develop resistance to PARPis, highlighting an unmet need for improved therapeutic strategies. Using high-throughput drug screens, we identified ataxia telangiectasia and rad3-related protein/checkpoint kinase 1 (CHK1) pathway inhibitors as cytotoxic and further validated the activity of the CHK1 inhibitor (CHK1i) prexasertib in PARPi-sensitive and -resistant BRCA-mutant HGSC cells and xenograft mouse models. CHK1i monotherapy induced DNA damage, apoptosis, and tumor size reduction. We then conducted a phase 2 study (NCT02203513) of prexasertib in patients with BRCA-mutant HGSC. The treatment was well tolerated but yielded an objective response rate of 6% (1 of 17; one partial response) in patients with previous PARPi treatment. […] BRCA reversion mutation in previously PARPi-treated BRCA-mutant patients was not associated with resistance to CHK1i.
Among others, 1082 oncology drugs, both approved and investigational, were prioritized based on their status in clinical trial development. […] Drugs with average Z-AUC values less than -1.0 in all three cell lines were classified as "hits" resulting in 151 oncology drug hits. The screen also confirmed cross-resistance between olaparib and other PARPis (rucaparib, niraparib, and talazoparib) in PARPi-resistant PEO1/OlaR and PEO4.
[1] G. L. Lin, K. M. Wilson, M. Ceribelli, B. Z. Stanton, P. J. Woo, S. Kreimer, E. Y. Qin, X. Zhang, J. Lennon, S. Nagaraja, P. J. Morris, M. Quezada, S. M. Gillespie, D. Y. Duveau, A. M. Michalowski, P. Shinn, R. Guha, M. Ferrer, C. Klumpp-Thomas, S. Michael, C. McKnight, P. Minhas, Z. Itkin, E. H. Raabe, L. Chen, R. Ghanem, A. C. Geraghty, L. Ni, K. I. Andreasson, N. A. Vitanza, K. E.Warren, C. J. Thomas, M. Monje, Therapeutic strategies for diffuse midline glioma from high-throughput combination drug screening. Sci. Transl. Med. 11, (2019).
[2] T. M. Yamamoto, A. McMellen, Z. L. Watson, J. Aguilera, R. Ferguson, E. Nurmemmedov, T. Thakar, G. L. Moldovan, H. Kim, D. M. Cittelly, A. M. Joglar, E. P. Brennecke, H. Wilson, K. Behbakht, M. J. Sikora, B. G. Bitler, Activation of Wnt signaling promotes olaparib resistant ovarian cancer. Mol. Carcinog. 58, 1770 - 1782 (2019).
PROTOCOL TABLE (as described by Inglese J, Shamu CE and Guy RK. 2007)
SEQUENCE No. (e.g., 1, 2, 3, etc.); […] (e.g., Cells, Incubation, Reagent, etc.); VALUE; DESCRIPTION.
1; Compounds; 20nL; 1536-well white tissue culture-treated plates.
2; Cells; 5 uL; PEO1, PEO4, and PEO1/OlaR cells at 600 cells per well.
3; Incubation; 96 hr; 37C, 95% humidity, 5% CO2.
4; Reagent; 3 uL; CellTiter-Glo (Promega).
5; Incubation; 15 min; room temperature.
6; Detection; Luminescence, PHERAstar (BMG Labtech) plate reader.
NOTES (numbers refer to Sequence numbers above)
1. MIPE 5.0 compounds were acoustically dispensed by Echo Acoustic Liquid Handler (Beckman Coulter Life Sciences). Each compound was plated at an 11-point concentration range with 1:3 dilution. Bortezomib, a proteasome inhibitor (final concentration, 20 uM), was used as a positive.
2. PEO1, PEO4, and PEO1/OlaR were trypsinized and dispensed in 5 uLof growth medium using a Multidrop Combi dispenser at a density of 600 cells per well to allow compounds to be present during the exponential growth phase.
3. Plates were incubated for 96 hours at standard incubator conditions and covered by a stainless steel gasketed lid to prevent evaporation.
4. Three microliters of CellTiter-Glo (Promega) were added to each well.
5. Plates were incubated at room temperature for 15 min with a stainless-steel lid in place.
6. Luminescence readings were taken using PHERAstar (BMG Labtech). […]

[1] = measured here: PEO1 parental Z-AUC
Potency is read from the fitted curve at half-maximal effect.

SMILES	Potency	Z-AUC [1]	Z-AUC (measured here: PEO4 Z-AUC)	Z-AUC
O=C1NC(=O)/C(=C/c2ccc3nccc(-c4ccncc4)c3c2)S1	1.95 µM (active)	-1.47	-1.84	–
COc1cc(N2CCN(C)CC2)ccc1Nc1nccc(-c2cn(C)c3cnccc23)n1	–	0.299	0.437	-0.0606 (inactive)
CN(C)Cc1cccc(N=C(c2ccccc2)c2c(O)[nH]c3cc(C(N)=O)ccc23)c1	–	0.627	-0.143	0.325 (inactive)
CNCc1ccc(C)c(NC(=O)c2ccc(Nc3nc(-c4ccccc4)c4ccccc4n3)cc2)c1	–	-0.199	-0.532	-0.484 (inactive)
CC1CCC(n2c3cnccc3c3cnc(Nc4ccc5c(n4)CCN(C(=O)CO)C5)nc32)CC1 (configuration not stated)	–	1.18	0.34	0.557 (inactive)
N#C[C@@H]1C[C@@H]2C[C@@H]2N1C(=O)[C@@H](N)C12CC3CC(CC(O)(C3)C1)C2	–	0.593	-0.565	-0.557 (inactive)
Cn1cc(-c2cnc3ccc4ccc(CS(=O)(=O)NCc5ccccn5)cc4c(=O)c3c2)cn1	–	-0.542	-0.899	-1.05 (inactive)
CN1CCN(c2nc(C3=C(c4c[nH]c5ccccc45)C(=O)NC3=O)c3ccccc3n2)CC1	–	0.875	0.634	1.37 (inactive)
COc1cc2nc(-c3cc(F)ccc3O)nc(N[C@@H]3CNC[C@H]3C(C)(C)O)c2cc1OC	–	-0.378	-0.09	-0.315 (inactive)
Cc1[nH]c(/C=C2\C(=O)Nc3ccccc32)c(C)c1CCC(=O)O	–	0.668	0.162	0.922 (inactive)
O=C(c1ccc(F)c(F)c1Nc1ccc(I)cc1F)N1CC(O)([C@@H]2CCCCN2)C1	–	-0.911	-1.32	-1.02 (inactive)
COc1cc(F)ccc1-c1ncnc(Nc2cccc(CS(C)(=N)=O)c2)n1 (configuration not stated)	–	-1.2	-0.831	-0.906 (inactive)
C/C=C/CC(C)C(O)C1C(=O)NC(CC)C(=O)N(C)CC(=O)N(C)C(CC(C)C)C(=O)NC(C(C)C)C(=O)N(C)C(CC(C)C)C(=O)NC(C)C(=O)NC(C)C(=O)N(C)C(CC(C)C)C(=O)N(C)C(CC(C)C)C(=O)N(C)C(C(C)C)C(=O)N1C (configuration not stated)	–	0.643	0.0499	-0.474 (inactive)
Cc1ccc2cc(-c3c(C)ccc(C(=O)c4c(-c5ccccc5)n(C)n(-c5ccccc5)c4=O)c3N)ccc2n1	–	-0.233	-0.0214	-0.557 (inactive)
